Calls of active or inactive are those of the source. Rule for the calls: active = hit-call score of the fitted dose curve at least 0.9, where 1 is the maximum; inactive = score below 0.9.
Key:
Conditions in all cases: mRNA level, 48 h; actives raise or lower the signal
[1] = read-out: JUN Transcription Factor, JUN (gene 3725); assay: LTEA_HepaRG_JUN: Life Technologies and Expression Analysis (LTEA) Assay for JUN Transcription Factor using HepaRG (AID 2283513)
How it was run: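 HepaRG, 48 h exposure, 8-pt half-log series top 100 uM, 0.5% DMSO, duplicate. JUN mRNA by qRT-PCR (Fluidigm), housekeeping-normalized (ACTB/GAPDH/POLR2A); bidirectional curve fit vs DMSO baseline.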

[2] = read-out: Lipase C (LIPC), LIPC (gene 3990); assay: LTEA_HepaRG_LIPC: Life Technologies and Expression Analysis (LTEA) Assay for Lipase C (LIPC) using HepaRG (AID 2283514)
How it was run: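 LIPC expression was quantified by qRT-PCR against three housekeeping genes (ACTB, GAPDH, POLR2A). Differentiated human HepaRG cells received eight half-log doses (top 100 uM, 0.5% DMSO) in duplicate for 48 h; fitting bidirectional relative to DMSO.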

[3] = read-out: Lipoprotein lipase (LPL), LPL (gene 4023); assay: LTEA_HepaRG_LPL: Life Technologies and Expression Analysis (LTEA) Assay for Lipoprotein lipase (LPL) using HepaRG (AID 2283515)
How it was run: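 LPL transcript levels quantified by TaqMan qRT-PCR against three housekeeping genes after 48 h chemical treatment of HepaRG cells. Eight-point half-log series from 100 uM in 0.5% DMSO, tested in duplicate; bidirectional fitting versus vehicle.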

[4] = read-out: MicroRNA 122 (MIR122), gene 406906; assay: LTEA_HepaRG_MIR122: Life Technologies and Expression Analysis (LTEA) Assay for MicroRNA 122 (MIR122) using HepaRG (AID 2283516); note: the transcript read is the microRNA miR-122
How it was run: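 qRT-PCR read-out (TaqMan, Fluidigm array), normalized to three housekeeping genes; HepaRG cells dosed 48 h at 8 concentrations up to 100 uM in 0.5% DMSO, duplicate; gain or loss fitted against DMSO baseline.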

[5] = read-out: matrix metalloproteinase-10 (MMP10), MMP10 (gene 4319); assay: LTEA_HepaRG_MMP10: Life Technologies and Expression Analysis (LTEA) Assay for matrix metalloproteinase-10 (MMP10) using HepaRG (AID 2283517)
How it was run: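 Expression measured by TaqMan qRT-PCR with ACTB/GAPDH/POLR2A normalisation after 48 h chemical exposure of HepaRG cells. Eight half-log concentrations, top 100 uM, 0.5% DMSO vehicle, duplicates; gain or loss fitted against vehicle.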

MYC, MYC (gene 4609) = assay: LTEA_HepaRG_MYC: Life Technologies and Expression Analysis (LTEA) Assay for MYC using HepaRG (AID 2283518)
How it was run: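 Differentiated HepaRG cells exposed 48 h in serum-free induction medium to 8 concentrations (top 100 uM, half-log steps; 0.5% DMSO), duplicate. MYC mRNA measured by Fluidigm qRT-PCR, normalized to ACTB, GAPDH, POLR2A; bidirectional fit versus DMSO.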

[6] = read-out: matrix metalloproteinase-3 (MMP3), MMP3 (gene 4314); assay: LTEA_HepaRG_MMP3: Life Technologies and Expression Analysis (LTEA) Assay for matrix metalloproteinase-3 (MMP3) using HepaRG (AID 2283519)
How it was run: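 Fluidigm-based TaqMan qRT-PCR, normalized to ACTB, GAPDH and POLR2A and fitted bidirectionally versus 0.5% DMSO, measured transcript levels. Treatment: duplicate 48 h exposures of HepaRG cells, ~100,000/well, to eight half-log concentrations topping at 100 uM.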

[7] = read-out: Paternally Expressed 10 (PEG10), PEG10 (gene 23089); assay: LTEA_HepaRG_PEG10: Life Technologies and Expression Analysis (LTEA) Assay for Paternally Expressed 10 (PEG10) using HepaRG (AID 2283520)
How it was run: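 qRT-PCR read-out: PEG10 mRNA normalised to three housekeeping genes, fitted bidirectionally against 0.5% DMSO vehicle. HepaRG cells received test chemicals for 48 h in serum-free induction medium, 8 points, top 100 uM, half-log steps.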

[8] = read-out: Nuclear factor NF-kappa-B p105 subunit (Homo sapiens) (UniProt P19838); assay: LTEA_HepaRG_NFKB1: Life Technologies and Expression Analysis (LTEA) Assay for Nuclear Factor Kappa B Subunit 1 (NFKB1) using HepaRG (AID 2283521)
How it was run: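 Differentiated human HepaRG cells were exposed for 48 h in serum-free induction medium to eight concentrations (top 100 uM, half-log steps, 0.5% DMSO), in duplicate. NFKB1 mRNA was measured by TaqMan qRT-PCR, normalized to ACTB/GAPDH/POLR2A, and fitted bidirectionally against DMSO.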

[9] = read-out: Protein phosphatase 2A (PPP2R4), PTPA (gene 5524); assay: LTEA_HepaRG_PPP2R4: Life Technologies and Expression Analysis (LTEA) Assay for Protein phosphatase 2A (PPP2R4) using HepaRG (AID 2283522)
How it was run: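 HepaRG, 48 h exposure, 8-pt half-log series from 100 uM, 0.5% DMSO vehicle, duplicates. Readout: PPP2R4 mRNA, Fluidigm qRT-PCR, housekeeping-normalized. Bidirectional curve fit vs DMSO baseline.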

[10] = read-out: Phosphatase and tensin (PTEN), PTEN (gene 5728); assay: LTEA_HepaRG_PTEN: Life Technologies and Expression Analysis (LTEA) Assay for Phosphatase and tensin (PTEN) using HepaRG (AID 2283523)
How it was run: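 Read-out: TaqMan qRT-PCR of PTEN transcript, normalized to three housekeeping genes, fitted in both directions against 0.5% DMSO. Differentiated human HepaRG cultures received chemicals for 48 h, eight-point half-log series topping at 100 uM.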

[11] = read-out: solute carrier (SLC22A1), SLC22A1 (gene 6580); assay: LTEA_HepaRG_SLC22A1: Life Technologies and Expression Analysis (LTEA) Assay for solute carrier (SLC22A1) using HepaRG (AID 2283524)
How it was run: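 Transcript level of SLC22A1 quantified by qRT-PCR (normalized to three housekeeping genes) after 48 h chemical exposure of HepaRG cells, eight concentrations up to 100 µM, half-log steps, 0.5% DMSO vehicle. Gain or loss relative to DMSO fitted bidirectionally.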

[12] = read-out: Pyruvate Dehydrogenase Kinase 4 (PDK4), PDK4 (gene 5166); assay: LTEA_HepaRG_PDK4: Life Technologies and Expression Analysis (LTEA) Assay for Pyruvate Dehydrogenase Kinase 4 (PDK4) using HepaRG (AID 2283525)
How it was run: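 Readout is qRT-PCR of PDK4 transcript, normalized to three housekeeping genes, with bidirectional fitting against 0.5% DMSO vehicle. Differentiated HepaRG cells were treated 48 h in serum-free induction medium, duplicate wells, eight-point half-log series topping at 100 uM.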

[13] = read-out: NAD(P)H dehydrogenase [quinone] 1 (NQO1), NQO1 (gene 1728); assay: LTEA_HepaRG_NQO1: Life Technologies and Expression Analysis (LTEA) Assay for NAD(P)H dehydrogenase [quinone] 1 (NQO1) using HepaRG (AID 2283526)
How it was run: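 qRT-PCR read-out (Fluidigm TaqMan), normalized to three housekeeping genes, after 48 h chemical exposure of HepaRG cells. Concentrations: eight points, top 100 uM, half-log steps, 0.5% DMSO vehicle. Gain or loss of signal fitted relative to DMSO.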

[14] = read-out: Nuclear factor erythroid 2-related factor 2 (Homo sapiens) (UniProt Q16236); assay: LTEA_HepaRG_NFE2L2: Life Technologies and Expression Analysis (LTEA) Assay for Nuclear factor erythroid 2-related factor 2 (NFE2L2) Transcription Factor using HepaRG (AID 2283527);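 note: TaqMan qRT-PCR transcript level normalised to ACTB GAPDH and POLR2A housekeeping genes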
How it was run: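 NFE2L2 transcript level was read by qRT-PCR (housekeeping ACTB/GAPDH/POLR2A normalisation) after 48 h chemical treatment of HepaRG in serum-free induction medium. Duplicate 8-point half-log curves, top 100 uM, 0.5% DMSO vehicle; up- or down-regulation fitted against vehicle.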

[15] = read-out: succinate dehydrogenase complex iron sulfur subunit B (SDHB), SDHB (gene 6390); assay: LTEA_HepaRG_SDHB: Life Technologies and Expression Analysis (LTEA) Assay for succinate dehydrogenase complex iron sulfur subunit B (SDHB) using HepaRG (AID 2283528)
How it was run: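 HepaRG, 48 h exposure, 8-pt half-log series from 100 uM in 0.5% DMSO, duplicates. Readout: SDHB mRNA by Fluidigm qRT-PCR vs housekeeping genes; bidirectional fit relative to DMSO.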

[16] = read-out: Signal transducer and activator of transcription 3 (Homo sapiens) (UniProt P40763); assay: LTEA_HepaRG_STAT3: Life Technologies and Expression Analysis (LTEA) Assay for Signal transducer and activator of transcription (STAT3) using HepaRG (AID 2283529)
How it was run: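 STAT3 transcript quantified by qRT-PCR against three housekeeping genes (ACTB, GAPDH, POLR2A), fitted both directions relative to DMSO. HepaRG cultures exposed 48 h to eight half-log concentrations, top 100 uM, 0.5% DMSO, serum-free induction medium.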

[17] = read-out: solute carrier (SLCO1B1), SLCO1B1 (gene 10599); assay: LTEA_HepaRG_SLCO1B1: Life Technologies and Expression Analysis (LTEA) Assay for solute carrier (SLCO1B1) using HepaRG (AID 2283530)
How it was run: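 Differentiated human HepaRG cells were exposed for 48 h in serum-free induction medium to eight half-log concentrations, top 100 uM, in 0.5% DMSO. SLCO1B1 mRNA was measured by qRT-PCR, normalized to ACTB, GAPDH and POLR2A, and fitted bidirectionally against DMSO.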

Measured: outcome

Nuclear factor NF-kappa-B p105 subunit (Homo sapiens), sequence (P19838 whole entry, looked up): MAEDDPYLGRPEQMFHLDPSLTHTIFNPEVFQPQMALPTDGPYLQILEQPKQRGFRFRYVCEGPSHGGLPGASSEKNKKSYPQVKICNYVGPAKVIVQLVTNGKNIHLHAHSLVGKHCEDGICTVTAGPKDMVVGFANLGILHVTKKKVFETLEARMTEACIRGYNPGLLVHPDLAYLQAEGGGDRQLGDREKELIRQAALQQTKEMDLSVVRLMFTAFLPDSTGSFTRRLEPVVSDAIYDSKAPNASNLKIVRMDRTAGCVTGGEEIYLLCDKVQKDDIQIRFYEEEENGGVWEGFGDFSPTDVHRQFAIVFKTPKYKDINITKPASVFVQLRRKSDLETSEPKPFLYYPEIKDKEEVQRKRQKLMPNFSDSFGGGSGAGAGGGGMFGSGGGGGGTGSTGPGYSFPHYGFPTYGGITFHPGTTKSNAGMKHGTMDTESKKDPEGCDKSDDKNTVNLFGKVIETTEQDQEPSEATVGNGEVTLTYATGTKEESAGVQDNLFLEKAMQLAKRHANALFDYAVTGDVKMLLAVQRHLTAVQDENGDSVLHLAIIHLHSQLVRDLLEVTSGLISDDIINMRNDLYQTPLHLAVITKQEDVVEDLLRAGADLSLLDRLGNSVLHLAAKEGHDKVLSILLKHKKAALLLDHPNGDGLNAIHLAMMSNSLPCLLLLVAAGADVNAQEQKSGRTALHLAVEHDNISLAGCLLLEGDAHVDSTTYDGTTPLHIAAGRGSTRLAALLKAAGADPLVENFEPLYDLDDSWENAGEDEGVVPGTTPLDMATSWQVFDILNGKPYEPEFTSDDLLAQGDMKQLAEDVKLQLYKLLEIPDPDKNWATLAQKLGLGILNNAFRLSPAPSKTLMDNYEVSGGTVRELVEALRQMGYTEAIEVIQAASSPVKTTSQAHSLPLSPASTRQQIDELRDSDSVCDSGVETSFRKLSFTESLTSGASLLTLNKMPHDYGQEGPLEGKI
Nuclear factor erythroid 2-related factor 2 (Homo sapiens), sequence (Q16236 whole entry, looked up): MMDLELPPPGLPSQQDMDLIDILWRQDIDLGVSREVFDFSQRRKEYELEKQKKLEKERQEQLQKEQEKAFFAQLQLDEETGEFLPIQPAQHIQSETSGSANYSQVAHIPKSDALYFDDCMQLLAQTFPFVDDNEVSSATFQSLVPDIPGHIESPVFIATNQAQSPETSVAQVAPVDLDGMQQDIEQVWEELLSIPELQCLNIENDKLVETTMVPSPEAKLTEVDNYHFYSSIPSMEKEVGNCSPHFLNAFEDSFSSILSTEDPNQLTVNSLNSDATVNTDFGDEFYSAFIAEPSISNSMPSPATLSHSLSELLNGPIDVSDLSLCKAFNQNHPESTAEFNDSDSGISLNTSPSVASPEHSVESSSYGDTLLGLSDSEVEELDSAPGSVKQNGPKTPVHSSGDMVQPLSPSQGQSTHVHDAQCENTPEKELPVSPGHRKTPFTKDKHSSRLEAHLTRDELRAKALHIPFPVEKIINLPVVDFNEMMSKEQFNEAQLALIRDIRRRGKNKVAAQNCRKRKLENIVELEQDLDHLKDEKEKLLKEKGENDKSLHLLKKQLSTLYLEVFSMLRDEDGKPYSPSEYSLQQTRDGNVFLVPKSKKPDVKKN
Signal transducer and activator of transcription 3 (Homo sapiens), sequence (P40763 whole entry, looked up): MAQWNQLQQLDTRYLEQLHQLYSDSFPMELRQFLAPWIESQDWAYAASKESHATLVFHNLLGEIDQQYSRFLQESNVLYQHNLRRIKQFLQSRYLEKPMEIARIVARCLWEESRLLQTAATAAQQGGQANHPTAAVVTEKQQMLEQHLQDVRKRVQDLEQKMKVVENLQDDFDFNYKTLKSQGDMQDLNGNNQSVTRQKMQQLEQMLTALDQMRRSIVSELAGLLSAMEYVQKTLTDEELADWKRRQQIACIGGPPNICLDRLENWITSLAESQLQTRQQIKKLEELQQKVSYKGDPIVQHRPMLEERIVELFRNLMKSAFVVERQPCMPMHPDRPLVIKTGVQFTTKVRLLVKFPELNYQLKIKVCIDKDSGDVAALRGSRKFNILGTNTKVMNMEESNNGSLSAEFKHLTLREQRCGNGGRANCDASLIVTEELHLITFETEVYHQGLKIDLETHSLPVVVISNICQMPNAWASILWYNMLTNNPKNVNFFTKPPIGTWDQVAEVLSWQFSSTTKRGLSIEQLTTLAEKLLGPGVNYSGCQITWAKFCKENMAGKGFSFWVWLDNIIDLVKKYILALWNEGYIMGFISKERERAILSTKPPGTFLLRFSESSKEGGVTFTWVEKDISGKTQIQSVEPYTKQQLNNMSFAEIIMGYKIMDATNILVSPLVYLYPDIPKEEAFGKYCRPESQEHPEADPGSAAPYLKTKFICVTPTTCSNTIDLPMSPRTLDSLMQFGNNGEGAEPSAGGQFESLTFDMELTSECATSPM

c1cc[n+]2c(c1)-c1cccc[n+]1CC2
inactive: [1] | [2] | [3] | [4] | [5] | MYC, MYC (gene 4609) | [6] | [7] | [8] | [9] | [10] | [11] | [12] | [13] | [14] | [15] | [16] | [17]

— PubChem BioAssay (EPA / NIEHS)
